Screening results: PubChem BioAssay, National Center for Advancing Translational Sciences (NCATS)
Sampled rows, rich in hits. Any-hit rate of the full collection: about 7.9%.
KB-V1 cytotox: kills drug-selected multidrug resistant KB-V1 cells; 400,000 tested, 3.4% active; Potency, µM (series often up to 46.1 µM), hits mostly cytotoxic; KB-V1 MDR cells viability, CellTiter-Glo, 72 h; note: nearly all actives have a fitted effect of over 60% in size
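qHTS viability screen in drug-selected KB-V1 MDR cells: 72 h compound treatment at 37 degrees C, ATP luminescence end point.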
SW480 rerep: DNA re-replication induction in SW480 cells; SW480 DNA re-replication, Hoechst DNA content imaging, 48 h; Potency, µM (doses to about 46.1 µM), usual class: activators; 340,000 tested, 1.8% active; note: nearly all actives have a fitted effect of over 55% in size
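SW480 cells exposed to compounds for 48 hr at 37 C, 5% CO2, then Hoechst-stained 40 min. Nuclear DNA content imaged by fluorescence scanning (405 nm excitation, 500-530 nm emission); re-replication scored as increased high-intensity nuclei.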
HT1080NT lethal: kills 2HG-producing HT-1080-NT fibrosarcoma cells | HT-1080-NT fibrosarcoma viability, CellTiter-Glo ATP luminescence, 48 h | Potency, µM (top dose mostly 46.1 µM), usual class: cytotoxic | 360,000 tested, 1.6% active | AID 686970;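 note: NT is the 2HG producing partner of a matched IDH1 knockdown line; nearly all actives have a fitted effect of over 55% in size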
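HT-1080-NT fibrosarcoma cells (2HG-overproducing), 750 cells/well in RPMI with 5% FBS, dosed after 2 h and incubated 48 h at 37C. CellTiter-Glo luminescence normalized to DMSO and no-cell wells; concentration-response curves fitted and classed.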
HT1080 IDH1KD tx: HT-1080 IDH1 knockdown cell toxicity (counter line) | HT-1080 IDH1 knockdown viability, ATP luminescence, 48 h | Potency, µM (doses to about 46.1 µM), hits mostly cytotoxic | 360,000 tested, 2% active | AID 686971
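Cytotoxicity counter-line: IDH1KD HT-1080, 48 h, CellTiter-Glo. Curves classed by r2, magnitude and activity.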
MCF10A rerep: inducers of DNA re-replication in MCF 10A breast cells. 350,000 tested, 2.9% active. MCF 10A DNA re-replication, Hoechst nuclear intensity, 48 h. Potency, µM (doses to about 46.1 µM), usual class: activators; note: nearly all actives have a fitted effect of over 50% in size
KB-3-1 tox: KB-3-1 parental cell cytotoxicity. KB-3-1 viability, CellTiter-Glo ATP luminescence, 72 h. Potency, µM (doses to about 46.1 µM), usual class: cytotoxic. 400,000 tested, 1.4% active. AID 1347075; note: nearly all actives have a fitted effect of over 60% in size
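72 h, 37 °C compound treatment of KB-3-1 parental cells; CellTiter-Glo added, 10 min, luminescence read. Data corrected against DMSO-only plates and normalized before curve fitting.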
Large screens that a line does not name were inactive. Calls come from the whole dose curve; as a rule, active = well fitted curve in the direction sought with a large enough effect; inconclusive = small, poorly fitted or top-dose-only effect, or another doubt; inactive = no such curve, though single readings can be large; an effect the other way counts as inactive or inconclusive.

CCOc1cc(-c2noc(N)c2C(=O)OC)cc(OCC)c1OCC	KB-V1 cytotox 12µM
COc1cccc(/C=N/NC(=O)c2nc(-c3ccccc3)cc(-c3ccccc3)n2)c1O	KB-V1 cytotox inconclusive, SW480 rerep 8.2µM, HT1080NT lethal inconclusive, HT1080 IDH1KD tx inconclusive, KB-3-1 tox inconclusive
N#CC(C#N)=C1SC(=Nc2ccccc2)C(=Nc2ccccc2)N1c1ccccc1	KB-V1 cytotox inconclusive, SW480 rerep inconclusive, HT1080NT lethal inconclusive, HT1080 IDH1KD tx inconclusive, MCF10A rerep 3.3µM, KB-3-1 tox 21µM
Cc1ccc(/C=C/C(=O)c2c(C)nc3ccccn23)cc1	SW480 rerep inconclusive, HT1080NT lethal inconclusive, MCF10A rerep inconclusive, KB-3-1 tox 18µM
COc1ccccc1-c1ccc(/C=C2/C=C(C)OC2=O)o1	SW480 rerep inconclusive, MCF10A rerep 21µM
CCCS(=O)(=O)NC(=O)C1(C)CCN(C(=O)c2cc(OC)c(OC)c(OC)c2)C1 (centres undefined)	none (no result: SW480 rerep, MCF10A rerep)
Cc1ccc(CNn2cnnc2SCc2ccc(F)cc2)cc1	KB-V1 cytotox 15µM, HT1080 IDH1KD tx inconclusive, KB-3-1 tox inconclusive
CCOC(=O)C(=O)c1csc(NC(=O)CCSc2ccc(C)cc2)n1	MCF10A rerep 0.58µM
CC1CCCC(NC(=O)c2ccc(COc3ccccc3)o2)C1C (centres undefined)	none
CCOc1ccc(OCC)c(NC(=O)CSc2nc3c(c(=O)n(C)c(=O)n3C)n2C(C)C)c1	KB-V1 cytotox 18µM, KB-3-1 tox inconclusive
CC/C(=C(/CC)c1ccc(O)cc1)c1ccc(O)cc1	KB-V1 cytotox inconclusive, SW480 rerep inconclusive, HT1080NT lethal inconclusive, HT1080 IDH1KD tx 15µM, MCF10A rerep 24µM
Cc1c(NC(=O)CSc2nnnn2Cc2ccccc2)c(=O)n(-c2ccccc2)n1C	none
COC(=O)[C@]1(C)CCC[C@@]2(C)C3CC[C@]4(OC(C)=O)C[C@@]3(CCC21)CC4=O (some centres undefined)	MCF10A rerep inconclusive
O=C(c1cccs1)N1N=C(c2ccccc2)CC1c1ccccc1O (centres undefined)	SW480 rerep inconclusive, MCF10A rerep inconclusive
CCC(=O)Nc1cc2[nH]c(=O)cc(C)c2cc1C	MCF10A rerep 0.65µM
CCc1sc(NC(C)=O)nc1-c1ccccc1	none
CCOc1ccc2[nH]c3c(N4CCC5(CC4)OCCO5)ncnc3c2c1	KB-V1 cytotox inconclusive, SW480 rerep inconclusive, HT1080NT lethal inconclusive, HT1080 IDH1KD tx 23µM, MCF10A rerep inconclusive, KB-3-1 tox inconclusive
COc1cc(/C=N/Nc2nc(N3CCCC3)nc(N3CCCC3)n2)ccc1O	MCF10A rerep inconclusive
COc1ccccc1C1c2ccc3ccccc3c2Oc2ncn(CCCO)c(=N)c21 (centres undefined)	HT1080NT lethal 21µM, HT1080 IDH1KD tx 23µM, MCF10A rerep inconclusive
CCCC(=O)Nc1ccc(C(=O)N/N=C/c2ccc([N+](=O)[O-])o2)cc1	SW480 rerep 16µM, HT1080NT lethal 12µM, HT1080 IDH1KD tx 13µM, MCF10A rerep 3.3µM, KB-3-1 tox inconclusive
O=C(Nc1cccc(F)c1)c1ccc(Cn2cc([N+](=O)[O-])cn2)o1	KB-V1 cytotox 13µM
Cc1[nH]c2ccccc2c1/C=N/NC(=O)CNC(=O)Cc1ccccc1	none
Cc1ccc(C(=O)N2CCN3C(=O)c4ccccc4C23c2ccccc2)cc1 (centres undefined)	none
CCOc1ccc(C(=O)NCC(=O)Nc2ccc3c(c2)OCO3)cc1OCC	none
COc1ccc(C(NC(=O)c2ccc(F)cc2)c2ccccc2)cc1 (centres undefined)	KB-V1 cytotox inconclusive
FC(F)(F)c1cc(CCN2CCNC[C@@H]2CC2CCCCC2)cc(C(F)(F)F)c1	HT1080NT lethal inconclusive, HT1080 IDH1KD tx inconclusive, MCF10A rerep 18.4µM
Cc1cnc(C)c(N2CCC(C(=O)NCc3cccs3)CC2)n1	none
CC(=O)c1ccc(NC(=O)CCNS(=O)(=O)c2ccccc2F)cc1	none
O=S(=O)(Nc1ccc(S(=O)(=O)N2CCOCC2)cc1)c1ccccc1	none
